From article PMC4336329 (PLoS ONE, 2015)
The campaign covered roughly 310,000 compounds. About 14,000 (4.5%) showed an effect of 50% or more. The effect is printed as a negative number. The sample as a whole holds a higher share of strong results than the screen did.

target: human ether-à-go-go-related gene (hERG) potassium channel (human, UniProt Q12809); assay: primary screen, population patch clamp on CHO cells stably expressing hERG; higher = less effect of the substance
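Note: peak tail current of the secondary pulse compared with the same well before compound.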

human ether-à-go-go-related gene (hERG) potassium channel, sequence (Q12809 whole entry, looked up): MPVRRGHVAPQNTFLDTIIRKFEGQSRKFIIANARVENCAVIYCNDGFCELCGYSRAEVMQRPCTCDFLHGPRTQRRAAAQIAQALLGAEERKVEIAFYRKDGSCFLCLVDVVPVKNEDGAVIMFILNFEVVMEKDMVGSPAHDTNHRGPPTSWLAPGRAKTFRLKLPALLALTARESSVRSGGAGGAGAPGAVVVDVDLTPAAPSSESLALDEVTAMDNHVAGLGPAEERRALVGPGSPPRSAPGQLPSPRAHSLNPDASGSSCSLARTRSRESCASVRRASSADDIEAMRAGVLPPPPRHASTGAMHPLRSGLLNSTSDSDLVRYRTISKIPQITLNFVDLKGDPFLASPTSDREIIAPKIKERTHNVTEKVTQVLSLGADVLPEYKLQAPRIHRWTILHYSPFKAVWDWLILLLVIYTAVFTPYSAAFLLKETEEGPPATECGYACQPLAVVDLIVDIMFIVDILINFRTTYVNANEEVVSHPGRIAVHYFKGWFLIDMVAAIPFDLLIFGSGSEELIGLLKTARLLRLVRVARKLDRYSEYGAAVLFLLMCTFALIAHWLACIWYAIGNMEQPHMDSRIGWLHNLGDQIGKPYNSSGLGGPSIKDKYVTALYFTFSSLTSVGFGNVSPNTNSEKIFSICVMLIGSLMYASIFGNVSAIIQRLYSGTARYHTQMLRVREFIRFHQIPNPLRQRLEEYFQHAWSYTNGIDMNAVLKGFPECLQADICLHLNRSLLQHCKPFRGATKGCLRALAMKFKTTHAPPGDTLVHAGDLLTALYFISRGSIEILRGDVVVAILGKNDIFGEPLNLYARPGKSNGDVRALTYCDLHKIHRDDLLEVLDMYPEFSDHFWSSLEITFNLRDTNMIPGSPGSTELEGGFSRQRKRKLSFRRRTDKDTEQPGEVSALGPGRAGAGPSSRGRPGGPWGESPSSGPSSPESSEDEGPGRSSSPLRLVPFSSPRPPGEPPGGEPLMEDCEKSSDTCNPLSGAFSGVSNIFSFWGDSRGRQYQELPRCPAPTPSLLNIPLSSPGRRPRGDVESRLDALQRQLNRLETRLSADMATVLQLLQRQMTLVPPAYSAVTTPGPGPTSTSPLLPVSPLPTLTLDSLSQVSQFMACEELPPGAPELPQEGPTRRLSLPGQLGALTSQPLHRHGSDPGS

Compared with `O=C(CSc1nc(C2CCCCC2)nc2ccccc12)N1CCCC1`, `COc1ccccc1CC(=O)Nc1ccc(C(=O)N2CCCCC2)cc1` is higher in “hERG current change (%, negative = inhibition) at 10uM” value: -12.6% for the first, 2.21% for the second.

First: COc1ccccc1/C=N/NC(=O)C1=NNC(c2ccccc2)(c2ccccc2)C1
Second: Cc1cc(Oc2ccccc2)nc(SCC(=O)Nc2ccccc2)n1
The “hERG current change (%, negative = inhibition) at 10uM” value of the first is lower: 2.43% for the first, 19.4% for the second.

Going from `O=C(CSc1nncn1-c1ccccn1)Nc1ccccc1Cl` to `O=C(CCN1CCN(Cc2ccccc2)CC1)Nc1ccccc1Cl`, the “hERG current change (%, negative = inhibition) at 10uM” value falls from 4.16% to -46.2%.

Compared with `CCCCn1nnnc1SCC(=O)Nc1ccc(C)cc1`, `C=CCn1nnnc1SCC(=O)Nc1cccc(C(F)(F)F)c1` is higher in “hERG current change (%, negative = inhibition) at 10uM” value: 2.26% for the first, 9.66% for the second.

Going from `COc1cccc(OCCn2cc(C=O)c3ccccc32)c1` to `O=C(CN1C(=O)c2ccccc2C1=O)NCCOc1ccccc1`, the “hERG current change (%, negative = inhibition) at 10uM” value falls from 15.2% to -2.09%.

First: CC(C)(C)c1ccc(C(=O)Nc2cccc3ncccc23)cc1
Second: CC(=O)Nc1cccc(-c2cnc3ccccc3n2)c1
The “hERG current change (%, negative = inhibition) at 10uM” value of the first is higher: -2.82% for the first, -9.95% for the second.

First: CC1CCN(c2oc(-c3ccccc3F)nc2C#N)CC1
Second: Cc1cccc(Nc2nc(N)c([N+](=O)[O-])c(N3CCC(C)CC3)n2)c1
The “hERG current change (%, negative = inhibition) at 10uM” value of the first is higher: -10.7% for the first, -15.7% for the second.

Compared with `COc1cccc(C(=O)N2CCOCC2)c1`, `COc1cccc(Nc2nc(N)c([N+](=O)[O-])c(N3CCOCC3)n2)c1` is lower in “hERG current change (%, negative = inhibition) at 10uM” value: 20.2% for the first, -14.2% for the second.

Going from `Cc1ccc(S(=O)(=O)NC(CC(C)C)C(=O)N2CCN(C/C=C/c3ccccc3)CC2)cc1` (stereo not shown) to `CCC(C)c1ccccc1NC(=O)CN1CCN(C/C=C/c2ccccc2)CC1` (stereo not shown), the “hERG current change (%, negative = inhibition) at 10uM” value falls from -21.3% to -60.4%.

Going from `O=C(CN1CCN(C/C=C/c2ccccc2)CC1)Nc1ccc(F)cc1F` to `O=C(Nc1ccc(F)cc1F)N1CCN(C/C=C/c2ccccc2)CC1`, the “hERG current change (%, negative = inhibition) at 10uM” value rises from -78.1% to -39.9%.

Going from `Cc1cc(NC(=O)CN2CCN(C/C=C/c3ccccc3)CC2)c([N+](=O)[O-])cc1C` to `Cc1ccccc1NC(=O)CCN1CCN(C/C=C/c2ccccc2)CC1`, the “hERG current change (%, negative = inhibition) at 10uM” value falls from -12% to -78.9%.

Compared with `Fc1ccc(NC(=S)N2CCN(C/C=C/c3ccccc3)CC2)c(F)c1`, `Fc1ccccc1NC(=S)N1CCN(C/C=C/c2ccccc2)CC1` is higher in “hERG current change (%, negative = inhibition) at 10uM” value: -25.8% for the first, -23.4% for the second.

Going from `Cl.O=C(CCN1CCN(C/C=C/c2ccccc2)CC1)Nc1ccccc1Cl` to `O=C(Nc1ccccc1Cl)N1CCN(C/C=C/c2ccccc2)CC1`, the “hERG current change (%, negative = inhibition) at 10uM” value rises from -76.4% to -25.9%.

First: Cc1ccccc1NC(=O)CCN1CCN(C)CC1
Second: O=C(CCN1CCN(c2ccccc2)CC1)Nc1ccccc1F
The “hERG current change (%, negative = inhibition) at 10uM” value of the first is higher: 19.4% for the first, 8.14% for the second.

Compared with `Cc1ccccc1NC(=O)N1CCN(C/C=C/c2ccccc2)CC1`, `O=C(CCN1CCN(C/C=C/c2ccccc2)CC1)Nc1ccccc1F.O=C(O)C(=O)O` is lower in “hERG current change (%, negative = inhibition) at 10uM” value: -22.7% for the first, -75.1% for the second.

Compared with `O=C(COC(=O)c1cnccn1)c1ccc(Br)cc1`, `CC(C)C(=O)Nc1cccc(-c2cnc3ccccc3n2)c1` is higher in “hERG current change (%, negative = inhibition) at 10uM” value: 0.614% for the first, 4.12% for the second.

First: O=C(CNC(=O)c1ccc(Cl)cc1Cl)OCN1C(=O)c2ccccc2C1=O
Second: COc1ccc(CN2C(=O)c3ccccc3C2=O)cc1C(=O)Nc1ccccc1N1CCOCC1
The “hERG current change (%, negative = inhibition) at 10uM” value of the first is higher: 3.68% for the first, -10.7% for the second.

First: Cc1[nH]c2ccccc2c1C(=O)C(=O)NCC1CCCO1 (stereo not shown)
Second: O=C(COc1ccccc1)Nc1ccc2c(c1)C(=O)N(CC1CCCO1)C2=O (stereo not shown)
The “hERG current change (%, negative = inhibition) at 10uM” value of the first is higher: 6.3% for the first, 6.03% for the second.

Compared with `Cc1ccc(/C=C/C(=O)N2CC(=O)Nc3ccccc32)o1`, `COc1ccc(N2C(=O)c3ccccc3NC23CCC(C)CC3)cc1` (stereo not shown) is higher in “hERG current change (%, negative = inhibition) at 10uM” value: -24.2% for the first, 4.35% for the second.

Compared with `Cc1ccccc1NC(=O)C(C)O/N=C/c1cccc([N+](=O)[O-])c1` (stereo not shown), `CC(NC(=O)C(C(=O)c1cccc([N+](=O)[O-])c1)n1cc(Cl)ccc1=O)c1ccccc1` (stereo not shown) is higher in “hERG current change (%, negative = inhibition) at 10uM” value: -38.7% for the first, -15% for the second.

Going from `CCCS(=O)(=O)N1CCCC(C(=O)NCCCN(C)c2ccccc2)C1` (stereo not shown) to `CN(C)/C=C(\C#N)S(=O)(=O)c1ccccc1`, the “hERG current change (%, negative = inhibition) at 10uM” value rises from 5.82% to 9.4%.

First: COCC(=O)N1CCC(Oc2ccc(C(=O)NCc3cc(C(C)C)no3)cc2)CC1
Second: O=C(Nc1ccnn1C1CCN(Cc2ccc(CO)o2)CC1)c1ccccc1
The “hERG current change (%, negative = inhibition) at 10uM” value of the first is lower: -2.22% for the first, 1.16% for the second.

Compared with `CS(=O)(=O)Nc1cccc(-c2cnc3ccccc3n2)c1`, `Cc1cc(S(=O)(=O)Nc2cccc(Cl)c2)c(C)s1` is higher in “hERG current change (%, negative = inhibition) at 10uM” value: -70.4% for the first, 8.15% for the second.

First: CCn1c2ccccc2c2cc(/C=N/O)ccc21
Second: Cc1cc(NC(=O)CSc2nc(-c3cccs3)nc3ccccc23)no1
The “hERG current change (%, negative = inhibition) at 10uM” value of the first is higher: 40.6% for the first, 14.7% for the second.

Compared with `CSCCC1NC2(C(=O)Nc3ccc(Cl)cc32)[C@@H]2C(=O)N(C3CCCC3)C(=O)[C@H]12` (stereo partly shown), `Cc1ccc(Nc2nc(N)c([N+](=O)[O-])c(N3CCC(C)CC3)n2)cc1C` is higher in “hERG current change (%, negative = inhibition) at 10uM” value: -8.3% for the first, 7.13% for the second.

Compared with `COc1ccc(Nc2nc(N)c([N+](=O)[O-])c(N3CCN(C)CC3)n2)cc1`, `CCOc1ccc(Nc2nc(N)c([N+](=O)[O-])c(N3CCN(C)CC3)n2)cc1` is lower in “hERG current change (%, negative = inhibition) at 10uM” value: -26.6% for the first, -48.3% for the second.

First: CCN1CCN(c2nc(Nc3cccc(OC)c3)nc(N)c2[N+](=O)[O-])CC1
Second: CCN1CCN(c2nc(Nc3cccc(C)c3)nc(N)c2[N+](=O)[O-])CC1
The “hERG current change (%, negative = inhibition) at 10uM” value of the first is lower: -73.3% for the first, -70.2% for the second.

Going from `CCN1CCN(c2nc(Nc3ccc(OC)cc3)nc(N)c2[N+](=O)[O-])CC1` to `CCOc1ccc(Nc2nc(N)c([N+](=O)[O-])c(N3CCN(CC)CC3)n2)cc1`, the “hERG current change (%, negative = inhibition) at 10uM” value falls from -32.2% to -62.6%.

First: Cc1ccc(Nc2nc(N)c([N+](=O)[O-])c(N3CCOCC3)n2)cc1C
Second: Cc1cccc(Nc2nc(N)c([N+](=O)[O-])c(N3CCOCC3)n2)c1
The “hERG current change (%, negative = inhibition) at 10uM” value of the first is higher: -13.9% for the first, -37.1% for the second.

First: Cc1cccc(Nc2nc(N)c([N+](=O)[O-])c(N3CCN(C)CC3)n2)c1
Second: CN1CCN(c2nc(Nc3ccccc3)nc(N)c2[N+](=O)[O-])CC1
The “hERG current change (%, negative = inhibition) at 10uM” value of the first is lower: -48% for the first, -40.6% for the second.

Going from `CCN1CCN(c2nc(Nc3ccc(C)c(C)c3)nc(N)c2[N+](=O)[O-])CC1` to `CCN1CCN(c2nc(N)c([N+](=O)[O-])c(Nc3ccc(C)c(C)c3)n2)CC1`, the “hERG current change (%, negative = inhibition) at 10uM” value rises from -75% to -6.91%.

First: CCOC(=O)CCNC(=O)N1CCCC(C(=O)c2cc(C)c(OC)c(C)c2)C1 (stereo not shown)
Second: COC(=O)Cc1ccc(NC(=S)N2CCN(CCO)CC2)cc1
The “hERG current change (%, negative = inhibition) at 10uM” value of the first is higher: 5.81% for the first, 3.63% for the second.

Going from `CC1=C(OC(=O)C(C)(C)C)C(C)(C)C(c2ccccc2)OC1=O` (stereo not shown) to `CC(C)(C)CN1CCC(n2nccc2NC(=O)c2ccccc2Cl)CC1`, the “hERG current change (%, negative = inhibition) at 10uM” value falls from -13.4% to -20.3%.

Going from `COc1cccc(C2CC(c3cccc(OC)c3)n3nc(N)nc3N2)c1` (stereo not shown) to `COc1ccc(-c2nnc(NC(=O)C(C)C)o2)cc1`, the “hERG current change (%, negative = inhibition) at 10uM” value rises from -4.11% to -3.15%.

First: Nc1nc(Nc2ccccc2)nc(N2CCCC2)c1[N+](=O)[O-]
Second: Nc1nc(Nc2ccccc2F)nc(N2CCCC2)c1[N+](=O)[O-]
The “hERG current change (%, negative = inhibition) at 10uM” value of the first is lower: -34.5% for the first, 4.5% for the second.

Going from `Nc1nc(Nc2ccccc2F)nc(N2CCOCC2)c1[N+](=O)[O-]` to `Nc1nc(Nc2cccc(F)c2)nc(N2CCOCC2)c1[N+](=O)[O-]`, the “hERG current change (%, negative = inhibition) at 10uM” value falls from 4.6% to -26.7%.

Going from `CCN1CCN(c2nc(N)c([N+](=O)[O-])c(Nc3cccc(C)c3)n2)CC1` to `CCN1CCN(c2nc(N)c([N+](=O)[O-])c(Nc3ccc(C)cc3)n2)CC1`, the “hERG current change (%, negative = inhibition) at 10uM” value falls from -45% to -68.9%.

Going from `CCN1CCN(c2nc(Nc3ccccc3F)nc(N)c2[N+](=O)[O-])CC1` to `CCN1CCN(c2nc(Nc3ccccc3)nc(N)c2[N+](=O)[O-])CC1`, the “hERG current change (%, negative = inhibition) at 10uM” value falls from -56.6% to -63%.

Compared with `CCN1CCN(c2nc(Nc3cccc(F)c3)nc(N)c2[N+](=O)[O-])CC1`, `O=C(Nc1ccnn1C1CCN(Cc2ccccn2)CC1)c1cccc(F)c1` is higher in “hERG current change (%, negative = inhibition) at 10uM” value: -62.6% for the first, -7.3% for the second.

First: CC12CN3CC(C)(CN(C1)C3c1cccnc1)C2=O (stereo not shown)
Second: CC(C)=CCN1CCC(n2nccc2NC(=O)c2ccccc2Cl)CC1
The “hERG current change (%, negative = inhibition) at 10uM” value of the first is higher: -0.24% for the first, -57.9% for the second.

Compared with `CC(NCc1ccco1)C(=O)N1CCc2ccccc2C1.Cl` (stereo not shown), `O=C(NCc1ccco1)c1ccc(Cn2cc([N+](=O)[O-])cn2)o1` is lower in “hERG current change (%, negative = inhibition) at 10uM” value: 14% for the first, -10.3% for the second.

First: O=C1c2cccc3c(N4CCCCC4)ccc(c23)C(=O)N1c1cccc(O)c1
Second: O=C(Nc1ccnn1C1CCN(C/C=C/c2ccccc2)CC1)c1cccc(F)c1
The “hERG current change (%, negative = inhibition) at 10uM” value of the first is higher: 32.6% for the first, -70.9% for the second.

First: CNC(=O)c1c(NC(=O)c2ccc(N3C(=O)CCC3=O)cc2)sc2c1CCCC2
Second: CCOc1cc(NC(=O)c2ccccc2C)c(OCC)cc1NC(=O)C1=Cc2ccccc2OC1
The “hERG current change (%, negative = inhibition) at 10uM” value of the first is lower: -13.3% for the first, 9.99% for the second.

Going from `CC(C)(C)NC(=S)NC(=O)C12CCC3CC(CC(C3)C1)C2` to `O=C(Nc1ccnn1C1CCN(C2CCOCC2)CC1)c1cccc(F)c1`, the “hERG current change (%, negative = inhibition) at 10uM” value falls from 6.45% to -1.9%.

First: O=C(Nc1ccnn1C1CCN(C/C=C/c2ccccc2)CC1)c1ccccc1
Second: O=C(Nc1ccnn1C1CCN(C/C=C/c2ccccc2)CC1)c1ccccc1Cl
The “hERG current change (%, negative = inhibition) at 10uM” value of the first is higher: -73.7% for the first, -83.8% for the second.

`O=C(Nc1ccnn1C1CCN(Cc2ccc(CO)o2)CC1)c1ccccc1Cl` was tested, and the “hERG current change (%, negative = inhibition) at 10uM” value was -0.636%.
